JMJD2A Tudor inh = qHTS Assay for Inhibitors of JMJD2A-Tudor Domain; Lysine-specific demethylase 4A (Homo sapiens), O75164; AlphaScreen JMJD2A-Tudor / H3K4me3 peptide binding; Potency, µM (series often up to 114 µM), actives largely listed as inhibitors; actives 4.4% (n = 390,000); AID 504339, 2011; further: nearly all actives have a fitted effect of over 50% in size
GCN5L2 inh = qHTS Assay for Inhibitors of GCN5L2 | GCN5L2 HAT assay, ThioGlo1 CoA-SH fluorescence | Potency, µM (titrated, usually from 58.9 µM), most hits filed as inhibitors | actives 0.21% (n = 390,000) | AID 504327, 2011
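qHTS, 1536-well. 20nM enzyme, pH 7.5 HEPES/EDTA/Tween-20 buffer; 15 min compound preinc., RT. Start: 75uM H3(1-25), 70uM AcCoA, 50uM ThioGlo1. Read Ex340/Em540 at t=0 (autofluorescence flag) and t=20 min.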
PI5P4Ka inh = qHTS for Inhibitors of phosphatidylinositol 5-phosphate 4-kinase (PI5P4K); Phosphatidylinositol 5-phosphate 4-kinase type-2 alpha (Homo sapiens), P48426; PI5P4Kalpha enzyme, ADP-Glo luminescence, 60 min; active compounds read low; max response, %; actives 1.2% (n = 330,000); active means max response of -50% or lower; inconclusive means between -30% and -50%; inactive means -30% or higher; further: value at the top dose of about 77 µM
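Luminescence from ADP-Glo served as readout of PI5P4Kalpha activity in a qHTS format. Reaction: enzyme, substrate, compound, ATP at 5 microM final, 60 min at RT.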
HP1b binding inh = HTS for Inhibitors of HP1-beta Chromodomain Interactions with Methylated Histone Tails | AID 540317, 2011 | actives 0.56% (n = 390,000) | Potency, µM (doses to about 114 µM), actives largely listed as inhibitors | Chromobox protein homolog 1 (Homo sapiens), P83916 | AlphaScreen HP1-beta / biotin-H3K9me3 peptide binding; further: nearly all actives have a fitted effect of over 70% in size
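Compound inhibition of the preformed complex between 50 nM HP1-beta and 50 nM biotinylated H3K9me3 peptide was read by AlphaScreen. Buffer was PBS pH 7.4 with 0.01% Tween-20. Incubations ran 30 min at room temperature, with 10 ug/mL donor/acceptor beads.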
PLK1 PBD inh = qHTS for Inhibitors of PLK1-PDB (polo-like kinase 1 - polo-box domain): Primary Screen; Serine/threonine-protein kinase PLK1 (Homo sapiens), P53350; Plk1 PBD binding of FITC phosphopeptide, fluorescence polarization; Potency, µM, usual class: inhibitors; actives 2.8% (n = 360,000); further: series mostly up to about 57 µM; nearly all actives have a fitted effect of over 65% in size
BAZ2B inh = qHTS Assay for Inhibitors of BAZ2B. Bromodomain adjacent to zinc finger domain protein 2B (Homo sapiens), Q9UIF8. AlphaScreen BAZ2B-H3K14Ac peptide displacement. Potency, µM (doses to about 114 µM), usual class: inhibitors. actives 4.4% (n = 360,000). AID 504333, 2011; further: nearly all actives have a fitted effect of over 60% in size
Target sequence (Q9UIF8 whole entry, looked up, the tested form may be a part): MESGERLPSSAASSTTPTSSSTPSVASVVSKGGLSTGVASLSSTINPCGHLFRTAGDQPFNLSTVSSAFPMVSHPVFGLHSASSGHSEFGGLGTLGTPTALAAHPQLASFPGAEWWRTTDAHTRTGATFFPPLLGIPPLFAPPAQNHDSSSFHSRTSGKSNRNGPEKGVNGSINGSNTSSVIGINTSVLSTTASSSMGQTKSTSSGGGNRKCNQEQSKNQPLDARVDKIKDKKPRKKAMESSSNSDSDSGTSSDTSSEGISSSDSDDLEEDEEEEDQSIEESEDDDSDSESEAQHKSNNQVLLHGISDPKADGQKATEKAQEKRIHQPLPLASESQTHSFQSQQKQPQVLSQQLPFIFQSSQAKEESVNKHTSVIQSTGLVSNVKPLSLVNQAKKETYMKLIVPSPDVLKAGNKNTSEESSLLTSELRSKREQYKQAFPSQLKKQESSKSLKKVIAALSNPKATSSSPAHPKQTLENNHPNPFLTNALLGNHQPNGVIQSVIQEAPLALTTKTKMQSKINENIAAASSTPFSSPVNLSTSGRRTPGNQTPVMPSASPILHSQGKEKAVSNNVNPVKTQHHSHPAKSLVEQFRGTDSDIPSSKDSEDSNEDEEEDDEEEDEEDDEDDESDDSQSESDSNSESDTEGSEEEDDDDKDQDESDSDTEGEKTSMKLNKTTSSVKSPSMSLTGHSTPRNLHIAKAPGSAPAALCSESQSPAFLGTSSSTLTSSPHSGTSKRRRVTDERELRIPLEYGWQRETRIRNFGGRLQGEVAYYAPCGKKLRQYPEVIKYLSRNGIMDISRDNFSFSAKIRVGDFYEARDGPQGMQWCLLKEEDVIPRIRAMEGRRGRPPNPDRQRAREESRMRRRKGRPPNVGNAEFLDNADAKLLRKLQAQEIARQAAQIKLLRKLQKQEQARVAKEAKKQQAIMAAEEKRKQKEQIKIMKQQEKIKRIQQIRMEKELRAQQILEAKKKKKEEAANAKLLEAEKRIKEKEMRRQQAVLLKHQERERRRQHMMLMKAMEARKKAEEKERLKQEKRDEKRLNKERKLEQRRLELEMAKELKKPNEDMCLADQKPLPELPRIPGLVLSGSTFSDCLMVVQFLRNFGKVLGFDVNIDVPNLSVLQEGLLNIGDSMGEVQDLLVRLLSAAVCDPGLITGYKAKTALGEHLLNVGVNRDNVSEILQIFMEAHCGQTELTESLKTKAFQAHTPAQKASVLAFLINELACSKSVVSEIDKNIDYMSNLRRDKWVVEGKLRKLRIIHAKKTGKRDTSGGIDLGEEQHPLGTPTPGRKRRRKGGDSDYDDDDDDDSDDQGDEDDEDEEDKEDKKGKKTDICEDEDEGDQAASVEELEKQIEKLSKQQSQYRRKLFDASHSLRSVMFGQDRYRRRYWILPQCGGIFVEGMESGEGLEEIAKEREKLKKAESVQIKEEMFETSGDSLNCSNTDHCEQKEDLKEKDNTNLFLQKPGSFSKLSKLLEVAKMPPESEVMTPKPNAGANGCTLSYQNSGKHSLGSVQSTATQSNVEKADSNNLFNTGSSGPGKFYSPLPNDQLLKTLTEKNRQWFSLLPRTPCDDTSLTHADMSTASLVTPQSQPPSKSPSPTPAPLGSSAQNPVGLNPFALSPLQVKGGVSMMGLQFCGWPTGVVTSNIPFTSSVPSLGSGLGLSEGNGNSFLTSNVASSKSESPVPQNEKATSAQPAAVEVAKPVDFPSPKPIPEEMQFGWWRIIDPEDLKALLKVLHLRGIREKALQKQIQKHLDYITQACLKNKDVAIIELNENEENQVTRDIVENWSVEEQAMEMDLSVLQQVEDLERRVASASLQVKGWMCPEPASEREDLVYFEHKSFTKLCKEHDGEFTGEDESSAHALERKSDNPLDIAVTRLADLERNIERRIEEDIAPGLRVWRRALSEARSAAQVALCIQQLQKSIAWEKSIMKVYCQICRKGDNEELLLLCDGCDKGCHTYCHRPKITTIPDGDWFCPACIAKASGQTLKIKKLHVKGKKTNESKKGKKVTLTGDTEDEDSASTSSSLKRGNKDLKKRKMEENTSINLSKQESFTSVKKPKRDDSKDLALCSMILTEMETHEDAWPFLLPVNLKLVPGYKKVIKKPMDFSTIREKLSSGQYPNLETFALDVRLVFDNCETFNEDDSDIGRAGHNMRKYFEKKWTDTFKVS
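Compounds, titrated to a top concentration of 110 uM, were incubated 30 min at room temperature with preformed BAZ2B/acetyl-K14 H3 peptide complex (50 nM each). Proximity signal was measured by AlphaScreen after 20 min with beads.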
Numbers stand for hits; i = inactive; ? = inconclusive; nt = no result shown; ! = not confirmed by another sample; [ ] = another dose, or the depositor's remark. In the library only some 7% were active in any assay of this set; here they are far more common. Unless noted, the call rests on the fitted dose curve; in most records, active means well fitted curve in the direction sought with a large enough effect; inconclusive means small, poorly fitted or top-dose-only effect, or another doubt; inactive means no such curve, though single readings can be large; an effect the other way counts as inactive or inconclusive.

SMILES	JMJD2A Tudor inh	GCN5L2 inh	PI5P4Ka inh	HP1b binding inh	PLK1 PBD inh	BAZ2B inh
COc1ccc(Br)cc1C1CC(=O)N2CN(Cc3ccccc3)CSC2=C1C#N (stereo unspecified)	?	?	?	i	?	i
Nc1ccc(Br)c2cccnc12	i	i	i	i	8.4µM	i
CCOP(=O)(OCC)C(Nc1cccc([N+](=O)[O-])c1)c1ccc(N(C)C)cc1 (stereo unspecified)	50.1µM	i	i	?	i	39.8µM
COc1ccc(/C=C2\COc3ccccc3C2=O)cc1OC	50µM	i	i	i	27µM	i
Cc1ccc(NC(=O)c2sc3ncn(CC(=O)N4CCN(c5ccccn5)CC4)c(=O)c3c2C)cc1Cl	i	i	i	i	i	i
CCOc1ccc(CC(=O)Nc2c(C(=O)c3ccccc3)oc3ccc(OC)cc23)cc1OCC	i	i	nt	i	nt	i
CCOn1c(=O)c(-c2cccc(Br)c2)[n+]([O-])c2ccccc21	i	i	i	i	i	i
Nc1ccc2c(c1)C/C(=C/c1ccco1)C2=O	i	?	-74	i	?	?
COc1ccc(N2CCN(C(c3ccc4ncccc4c3)c3nnnn3C(C)(C)C)CC2)cc1 (stereo unspecified)	?	i	i	i	i	35µM
CC(C)Cn1c(=S)[nH]c2cc(C(=O)O)ccc2c1=O	i	i	-59.2	i	i	i
O=C(Nc1ccccc1Br)C1CCCN(S(=O)(=O)c2cccc3nsnc23)C1 (stereo unspecified)	i	i	nt	i	nt	nt
Cc1ccc(NC(=O)CSc2nnc(C3CC3)n2CC2CCCO2)c(C)c1 (stereo unspecified)	i	i	i	i	i	i
COc1ccc(-c2ccc(/C=C3/C(=N)N4C=CSC4=NC3=O)o2)c([N+](=O)[O-])c1	?	i	i	i	i	?
O=S(=O)(c1ccc(F)c(F)c1)N1CCCc2ccccc21	i	i	i	i	i	i
Cc1ccc(C(=O)Nc2nc3ccccc3c(=O)s2)cc1	89µM	i	nt	i	i	?
COc1cccc(CN2CCN(C(=O)Nc3ccc([N+](=O)[O-])cc3)CC2)c1	i	i	i	i	i	i
Cc1c([S+](=O)([O-])N2CCN([S+](=O)([O-])c3c(F)cccc3F)CC2)sc2ccc(Cl)cc12	i	nt	nt	nt	nt	nt
COc1ccc(/C=N/n2c(-c3cc(C)[nH]n3)n[nH]c2=S)cc1	3.5µM	i	i	?	i	i
O=C(NN1CCOCC1)c1ccc(Cl)cc1Cl	i	nt	i	i	i	nt
Cc1cccc(NC(=O)CNC(=O)c2ccc3nc[nH]c3c2)c1C	i	i	?	i	i	50µM
O=C(c1ccc(Cl)cc1)C1CCN(C(=O)c2ccccc2F)CC1	i	nt	i	i	i	nt
O=C(O)c1csc(-c2cccc(Cl)c2)n1	i[11.4 µM]	i	i	i	26.7µM	i
Nc1ccc(N(c2ccccc2)c2ccc(N)cc2)cc1	16µM	?	i	40µM	i	25µM
O=C(Nc1ccc(-c2n[nH]c(=S)o2)cc1)c1ccccc1Br	i	i	-57	i	i	i
O=C(c1cccc(S(=O)(=O)NCc2ccc3c(c2)OCO3)c1)N1CCCC1	i	i	i	i	i	i
SMILES	JMJD2A Tudor inh	GCN5L2 inh	PI5P4Ka inh	HP1b binding inh	PLK1 PBD inh	BAZ2B inh
CN(C)c1ccc(C(O)c2cc3ccccc3s2)cc1 (stereo unspecified)	32µM	nt	i	?	i	nt
COc1ccc(S(=O)(=O)Nc2cccc3c2O[C@H](CN(C)C)[C@@H](C)CN([C@H](C)CO)C3=O)cc1	i	i	i	i	i	nt
O=C1C=C(c2c(O)ccc3ccccc23)c2ccccc2C1=O	40µM	nt	?	25µM	7.5µM	nt
CCN(CC)Cc1cc(Nc2ccnc3cc(Cl)ccc23)ccc1O	i	i	i	i	i	50.1µM!
COc1ccc(-n2c(Cn3nnc4ccccc43)n[nH]c2=S)cc1	18µM	i	i	i	i	i
CCn1cc(C(=O)N2CCN(c3cc(Cl)ccc3C)CC2)c(=O)c2cc(S(=O)(=O)N3CCCCC3)ccc21	i	i	nt	i	nt	nt
CC(=O)N1C(=O)c2cccc3cccc(c23)C(=O)N1C(C)=O	i	i	i	i	i	i

Source: PubChem (National Center for Advancing Translational Sciences (NCATS))
